The campaign covered roughly 220,000 compounds. About 2,600 (1.2%) were called active. This excerpt belongs to a sample that is enriched for actives. Unmarked numbers belong to inactive results.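 Rule for the calls: active = activation above the mean of all tested compounds plus 3 SD, set per screening run (cut at about 8.8% in these data); inactive = the rest.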
What follows are molecules tested against Wee1-like protein kinase (Homo sapiens) (UniProt P30291) (assay: compounds stabilizing Wee1-luciferase fusion – cell-based, HeLa, Wee1K328M-luciferase, luminescence, primary screen (AID 1321;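 note: cells exposed to compound for 20 h before luminescence read; 0% = DMSO alone and 100% = MG132 at 30 µM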)). Conditions: HeLa Luc-Wee1K328M stability, at 5 µM, stronger effect = higher value, 100% = proteasome inhibitor MG132 effect.

Row | Structure (SMILES) | reporter increase
1 | CC(=O)NCc1ccc(S(=O)(=O)NC2CCN(Cc3ccccc3)CC2)cc1 | 0.4%
2 | CN(C)S(=O)(=O)c1cc(NC(=O)CN2C(=O)NC3(CCCc4ccccc43)C2=O)ccc1Cl (centres undefined) | -2.38%
3 | CCOC(=O)COc1nc(C)cc(C(F)(F)F)c1C#N | 8.86% (active)
4 | N#CCC(=O)N/N=C/c1ccc(SCC(=O)Nc2ccccc2)o1 | -0.66%
5 | Cc1ccc(C(=O)NNc2ncnc3ccccc23)cc1 | -1.2%
6 | Cc1nc(/N=C(\N)NC(=O)NC2CCCCC2)nc2ccccc12 | -1.12%
7 | O=c1[nH]c(SCc2cccc(F)c2)nc2ccccc12 | -1.83%
8 | COCCN(Cc1cc2cc3c(cc2nc1Cl)OCO3)C(=O)c1cccc(C)c1 | -2.99%
9 | O=C(Nc1cccc(C(F)(F)F)c1)c1ccc(N2CCNCC2)c([N+](=O)[O-])c1 | 1.22%
10 | Cc1cccc(/C(N)=N/OC(=O)c2ccccc2Cl)c1 | 11.3% (active)
11 | CC1CC(NC(=O)/C(C#N)=C/c2ccc[nH]2)CC(C)(C)C1 (centres undefined) | 1.3%
12 | COc1ccc(Br)cc1/C=N/NC(=O)c1cccc(S(=O)(=O)N2CCOCC2)c1 | 8.21%
13 | Cc1ccccc1N1CCN(CCCOc2ccc3c(C)cc(=O)oc3c2)CC1 | -1.06%
14 | CCCC1CCC(=NNC(=S)NCCc2ccccc2)CC1 (centres undefined) | -0.9%
15 | COc1ccc(N(Cc2ccccc2)S(=O)(=O)c2cccc(C(=O)O)c2)cc1 | 0.36%
16 | CCCc1nc(-c2cc3cc(C)ccc3[nH]c2=O)no1 | -2.96%
17 | CCOc1ncccc1C(=O)OCC(=O)NC1CC1 | -1.43%
18 | Cn1c(=O)n(C)c2cc(NS(=O)(=O)c3ccc(F)cc3)ccc21 | 12.5% (active)
19 | COC(=O)Cn1c(O)c(N=NC(=O)OC)c2ccccc21 | -1.42%
20 | CN(C)CCCN(Cc1cc2cc3c(cc2[nH]c1=O)OCCO3)C(=O)NC1CCCCC1 | -1.12%
21 | OCC1(Cc2ccccc2)CCN(Cc2cc3ccccc3o2)CC1 | -0.66%
22 | O=C(N/N=C/c1ccco1)c1csc2c1CCCC2 | 9.05% (active)

Row | Structure (SMILES) | reporter increase
23 | CCN(CC)CCNC(=O)CCCCCn1c(=O)[nH]c2cc(C(=O)OC)ccc2c1=O | -1.39%
24 | Cc1cc(O)c(NC(=O)c2ccc(C)c([N+](=O)[O-])c2)cc1C | 2.32%
25 | O=C(COC(=O)c1ccc(NS(=O)(=O)c2cccs2)cc1O)Nc1ccc(F)cc1 | -0.64%
26 | CCOC(=O)c1ccc(NC(=O)Cn2cnc3cc(C)c(C)cc32)cc1 | -1.24%
27 | Nc1nnc(SCn2nnc3ccccc3c2=O)s1 | -0.04%
28 | CCOC(=O)c1sc(/N=C/C2=C(O)CC(C)(C)CC2=O)c(C(=O)OCC)c1C | 0.6%
29 | O=C(Cc1ccccc1)NCc1ccc(F)cc1 | 0.79%
30 | COc1ccc(-c2noc(CN(C)S(=O)(=O)c3ccc(C)cc3)n2)cc1 | -2.95%
31 | Cc1ncn2cc(-c3ccc(Cl)cc3Cl)[nH]c(=O)c12 | -1.11%
32 | O=C(CSc1ccccc1F)NC1CCS(=O)(=O)C1 (centres undefined) | 12.3% (active)
33 | CCc1ccc[n+](-c2nc([O-])sc2C=O)c1 | 10.2% (active)
34 | O=C(NCC1CCCO1)c1ccccc1-c1nc(-c2ccccc2Cl)no1 (centres undefined) | -0.52%
35 | Cc1ccc(S(=O)(=O)NC(=O)Nc2nc(-c3ccc(F)c(F)c3)cs2)cc1 | 7.86%
36 | O=C(O)c1ccc(/C=N/NC(=O)c2ccc(Br)cc2)cc1 | 0.91%
37 | CCOc1ccccc1NC(=O)C1CCN(S(=O)(=O)c2c(C)nn(C)c2C)CC1 | -1.78%
38 | COc1cc2[nH]c(=S)n(Cc3ccc(F)cc3)c(=O)c2cc1OC | 12.6% (active)
39 | Cc1cc(C(=O)OCC(=O)Nc2nccs2)c2ccccc2n1 | -2.08%
40 | S=C(NNC(=S)NC1CC2CCC1C2)NC1CC2C=CC1C2 (centres undefined) | -2.51%
41 | N/C(=N\OC(=O)c1cc(-c2ccccc2)nc2ccccc12)c1ccncc1 | 2.66%
42 | Cc1nnc(C)c2c(C)n(N)c(C)c12 | 3.05%
43 | CCOC(=O)COc1ccc([N+](=O)[O-])cc1 | -1.98%
44 | O=C(CSc1nnc(SCc2ccc(F)cc2)s1)Nc1ccc(C(=O)O)cc1 | -1.55%

Row | Structure (SMILES) | reporter increase
45 | COC(=O)c1cccc([N+](=O)[O-])c1CS(=O)(=O)c1ccc(C)cc1 | 1.24%
46 | CCCC(=O)n1nc(-c2ccccc2)nc1N | -0.53%
47 | CC(=O)NCC(O)c1ccc([N+](=O)[O-])cc1 (centres undefined) | -2.38%
48 | Cc1ccc(NC(=O)CCN2CCc3ccccc3C2)cc1 | 0.24%
49 | CCCC1=Nc2cc(C(=O)NCc3ccco3)ccc2Sc2ccccc21 | 11.6% (active)
50 | CCN(CC)CCn1cnc2c1c(=O)n(CCOC(=O)c1cc(OC)c(OC)c(OC)c1)c(=O)n2C | -2.15%
51 | CCN(CC)C(=O)c1sc2nc(-c3ccccc3)ccc2c1N | 15.4% (active)
52 | Cc1ccccc1CSc1nnc(CCCCCNC(=O)OC(C)(C)C)o1 | 15.4% (active)
53 | O=C(CCN1c2ccccc2Sc2ccccc21)Nc1ccccc1 | 0.76%
54 | Cn1ccc(NC(=O)Nc2ccc(Cl)cc2)n1 | 2.1%
55 | COC(=O)CN(C(=S)Nc1ccc(Cl)cc1)C1CC(=O)N(c2ccc(OC)cc2)C1=O (centres undefined) | 0.7%
56 | O=C(CNC(=O)c1cc2c(s1)CCC2)Nc1ccccc1Br | 5.95%
57 | COc1ccc(C(C)=O)cc1COc1ccc(Cl)c(C)c1 | 1.76%
58 | OCCNc1nc2ccccc2n1-c1ncnc2sc3c(c12)CCC3 | 13.6% (active)
59 | Fc1ccccc1/C=N/n1c(-c2cccnc2)n[nH]c1=S | 0.63%
60 | CSc1nnnn1-c1c(C)cc(C)cc1C | -0.91%
61 | CCOC(=O)c1c(/N=C/C2C(=O)CC(C)(C)CC2=O)sc(C)c1C | 12.6% (active)
62 | CCn1c(SCC(=O)c2ccc3ccccc3c2)nnc1-c1cccs1 | 4.66%
63 | NS(=O)(=O)c1ccc(NC(=O)COC(=O)c2ccc(Cl)nc2)cc1 | -1.21%
64 | O=S(=O)(/N=C(/Nc1ccccn1)c1ccccc1)c1ccc(Cl)cc1 | -2.13%

— PubChem BioAssay AID1321 (The Scripps Research Institute Molecular Screening Center, 2008)
